Test results reported in PubChem BioAssay (EPA / NIEHS).
The source made the active and inactive calls. The calls were made as follows: active = hit-call score of the fitted dose curve at least 0.9, where 1 is the maximum; inactive = score below 0.9.

How the values were obtained:
Conditions in all cases: mRNA level, 48 h; actives raise or lower the signal
[1] = read-out: adenosine kinase (ADK) gene, ADK (gene 132); assay: LTEA_HepaRG_ADK: Life Technologies and Expression Analysis (LTEA) Assay for adenosine kinase (ADK) gene using HepaRG (AID 2283471)
In short: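 Read-out is ADK transcript level measured by qRT-PCR and normalised to three housekeeping genes. Cells are human HepaRG, dosed for 48 h at up to 100 uM in 0.5% DMSO. Gain or loss of signal is fitted against DMSO controls.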

[2] = read-out: Alpha-fetoprotein (AFP) gene, AFP (gene 174); assay: LTEA_HepaRG_AFP: Life Technologies and Expression Analysis (LTEA) Assay for Alpha-fetoprotein (AFP) gene using HepaRG (AID 2283472)
In short: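 qRT-PCR (Fluidigm TaqMan) readout of AFP transcript, normalized to three housekeeping genes, fitted bidirectionally against 0.5% DMSO baseline. HepaRG cells received chemicals for 48 h in serum-free induction medium, top concentration 100 uM, half-log steps.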

BCL2L11 (gene 10018) = assay: LTEA_HepaRG_BCL2L11: Life Technologies and Expression Analysis (LTEA) Assay for Bcl-2 (BCL2L11) gene using HepaRG (AID 2283473)
In short: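 Differentiated human HepaRG cells in serum-free induction medium were exposed in duplicate for 48 h to eight concentrations (top 100 uM, half-log steps, 0.5% DMSO). BCL2L11 mRNA was quantified by TaqMan qRT-PCR, normalized to ACTB/GAPDH/POLR2A, bidirectional fit versus DMSO.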

[3] = read-out: Apolipoprotein A-V (APOA5) gene, APOA5 (gene 116519); assay: LTEA_HepaRG_APOA5: Life Technologies and Expression Analysis (LTEA) Assay for Apolipoprotein A-V (APOA5) gene using HepaRG (AID 2283474)
In short: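 Differentiated human HepaRG cells were exposed in duplicate for 48 h to eight half-log concentrations from 100 uM in 0.5% DMSO. APOA5 mRNA was quantified by TaqMan qRT-PCR, normalized to ACTB, GAPDH and POLR2A, and fitted bidirectionally against DMSO.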

[4] = read-out: Apoptosis regulator Bcl-2 (Homo sapiens) (UniProt P10415); assay: LTEA_HepaRG_BCL2: Life Technologies and Expression Analysis (LTEA) Assay for Bcl-2 gene using HepaRG (AID 2283475)
In short: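 qRT-PCR read-out (Fluidigm TaqMan) of BCL2 transcript, normalised to three housekeeping genes, after 48 h chemical exposure of HepaRG cells; 8-point half-log series, top 100 uM, 0.5% DMSO vehicle. Gain or loss of signal fitted relative to DMSO baseline.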

[5] = read-out: Bcl-2 (BID) gene, BID (gene 637); assay: LTEA_HepaRG_BID: Life Technologies and Expression Analysis (LTEA) Assay for Bcl-2 (BID) gene using HepaRG (AID 2283476)
In short: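 HepaRG, 48 h exposure, 8-pt half-log series, top 100 uM, 0.5% DMSO vehicle, duplicates. Readout: BID mRNA by TaqMan qRT-PCR; housekeeping-normalized; bidirectional curve fit vs DMSO baseline.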

Caspase-3 (Homo sapiens) = Caspase-3 (Homo sapiens) (UniProt P42574); assay: LTEA_HepaRG_CASP3: Life Technologies and Expression Analysis (LTEA) Assay for cysteine-aspartic acid protease (CASP3) using HepaRG (AID 2283477)
Chain of Caspase-3 (Homo sapiens) (P42574 whole entry, looked up): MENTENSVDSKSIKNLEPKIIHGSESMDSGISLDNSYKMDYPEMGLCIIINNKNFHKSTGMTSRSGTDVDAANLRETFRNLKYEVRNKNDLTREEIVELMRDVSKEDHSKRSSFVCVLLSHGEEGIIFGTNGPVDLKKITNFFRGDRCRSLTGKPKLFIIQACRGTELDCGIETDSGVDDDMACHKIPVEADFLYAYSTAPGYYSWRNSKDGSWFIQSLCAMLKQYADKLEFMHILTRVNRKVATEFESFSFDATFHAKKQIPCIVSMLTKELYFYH
In short: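 Differentiated human HepaRG cells in serum-free induction medium were exposed 48 h to 8-point half-log concentrations from 100 uM (0.5% DMSO vehicle). CASP3 mRNA was measured by qRT-PCR, normalised to ACTB, GAPDH and POLR2A, with bidirectional fitting against DMSO.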

[6] = read-out: Cytochrome P450 (CYP24A1), CYP24A1 (gene 1591); assay: LTEA_HepaRG_CYP24A1: Life Technologies and Expression Analysis (LTEA) Assay for Cytochrome P450 (CYP24A1) using HepaRG (AID 2283478)
In short: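 Differentiated HepaRG cells, pre-cultured 48 h, were exposed in duplicate for 48 h in serum-free induction medium to 8 half-log concentrations (top 100 uM, 0.5% DMSO). CYP24A1 mRNA was quantified by TaqMan qRT-PCR, normalized to ACTB/GAPDH/POLR2A, fitted bidirectionally versus DMSO.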

[7] = read-out: Cytochrome P450 (CYP1A2), CYP1A2 (gene 1544); assay: LTEA_HepaRG_CYP1A2: Life Technologies and Expression Analysis (LTEA) Assay for Cytochrome P450 (CYP1A2) using HepaRG (AID 2283479)
In short: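 Differentiated human HepaRG cells in serum-free induction medium were exposed in duplicate for 48 h to 8-point half-log concentrations up to 100 uM in 0.5% DMSO. CYP1A2 mRNA measured by qRT-PCR, normalized to ACTB, GAPDH, POLR2A; bidirectional fit vs DMSO.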

[8] = read-out: cysteine-aspartic acid protease (CASP8), CASP8 (gene 841); assay: LTEA_HepaRG_CASP8: Life Technologies and Expression Analysis (LTEA) Assay for cysteine-aspartic acid protease (CASP8) using HepaRG (AID 2283480)
In short: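 CASP8 transcript measured by TaqMan qRT-PCR with ACTB/GAPDH/POLR2A normalization, after 48 h chemical exposure of HepaRG cells in serum-free induction medium. Eight concentrations, top 100 uM, half-log steps, 0.5% DMSO vehicle; fits in both directions versus DMSO.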

[9] = read-out: Cytochrome P450 2C19 (Homo sapiens) (UniProt P33261); assay: LTEA_HepaRG_CYP2C19: Life Technologies and Expression Analysis (LTEA) Assay for CYP2C19 using HepaRG (AID 2283482)
In short: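 Differentiated human HepaRG cells were exposed for 48 h in serum-free induction medium to 8 concentrations (top 100 uM, half-log steps, 0.5% DMSO). CYP2C19 mRNA was measured by qRT-PCR, normalized to ACTB/GAPDH/POLR2A, and fitted bidirectionally against DMSO.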

CYP2C8 (gene 1558) = assay: LTEA_HepaRG_CYP2C8: Life Technologies and Expression Analysis (LTEA) Assay for CYP2C8 using HepaRG (AID 2283483)
In short: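 CYP2C8 expression measured by TaqMan qRT-PCR and normalized to three housekeeping genes. HepaRG cultures were treated for 48 h with an eight-point half-log series topping at 100 uM, vehicle 0.5% DMSO, duplicates; fitted both directions against DMSO.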

CYP2C9 (gene 1559) = assay: LTEA_HepaRG_CYP2C9: Life Technologies and Expression Analysis (LTEA) Assay for CYP2C9 using HepaRG (AID 2283484)
In short: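 CYP2C9 transcript level, quantified by TaqMan qRT-PCR against three housekeeping genes, was fitted bidirectionally relative to 0.5% DMSO. HepaRG cultures were treated 48 h, in duplicate, at eight half-log concentrations topping at 100 uM.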

CYP2E1 (gene 1571) = assay: LTEA_HepaRG_CYP2E1: Life Technologies and Expression Analysis (LTEA) Assay for CYP2E1 using HepaRG (AID 2283485)
In short: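 CYP2E1 transcript was measured by TaqMan qRT-PCR in human HepaRG cultures after 48 h chemical exposure (top 100 uM, half-log steps, 0.5% DMSO vehicle). Housekeeping-gene normalization; gain or loss fitted relative to DMSO baseline.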

CYP4A11 (gene 1579) = assay: LTEA_HepaRG_CYP4A11: Life Technologies and Expression Analysis (LTEA) Assay for CYP4A11 using HepaRG (AID 2283486)
In short: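 Differentiated HepaRG cells, serum-free induction medium, exposed 48 h in duplicate to 8-point half-log series from 100 uM in 0.5% DMSO. CYP4A11 mRNA measured by qRT-PCR, normalized to ACTB, GAPDH, POLR2A; bidirectional fit versus DMSO.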

[10] = read-out: Cytochrome P450 3A4 (Homo sapiens) (UniProt P08684); assay: LTEA_HepaRG_CYP3A4: Life Technologies and Expression Analysis (LTEA) Assay for CYP3A4 using HepaRG (AID 2283487)
In short: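 HepaRG, 48 h exposure, 8-pt CRC from 100 uM (half-log), 0.5% DMSO, duplicates; serum-free induction medium. Readout: CYP3A4 mRNA, qRT-PCR, ACTB/GAPDH/POLR2A normalization. Bidirectional fit vs DMSO.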

[11] = read-out: DNA damage-inducible transcript 3 (DDIT3), DDIT3 (gene 1649); assay: LTEA_HepaRG_DDIT3: Life Technologies and Expression Analysis (LTEA) Assay for DNA damage-inducible transcript 3 (DDIT3) using HepaRG (AID 2283488)
In short: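 qRT-PCR readout (Fluidigm TaqMan), housekeeping-normalized to ACTB, GAPDH, POLR2A. HepaRG cells, 48 h exposure, 8-point half-log series from 100 uM in 0.5% DMSO, duplicates. Gain or loss of signal fitted against DMSO baseline.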

[12] = read-out: Pro-epidermal growth factor (Homo sapiens) (UniProt P01133); assay: LTEA_HepaRG_EGF: Life Technologies and Expression Analysis (LTEA) Assay for Epidermal growth factor (EGF) using HepaRG (AID 2283489)
In short: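 Differentiated human HepaRG cells, plated 48 h then switched to serum-free induction medium, were exposed for 48 h to test chemicals (8-point half-log series, top 100 uM, 0.5% DMSO). EGF mRNA was quantified by qRT-PCR, normalized to ACTB, GAPDH, POLR2A.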

[13] = read-out: Early growth response protein 1 (EGR1) transcription factor, EGR1 (gene 1958); assay: LTEA_HepaRG_EGR1: Life Technologies and Expression Analysis (LTEA) Assay for Early growth response protein 1 (EGR1) transcription factor using HepaRG (AID 2283490)
In short: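 EGR1 transcript levels quantified by qRT-PCR (Fluidigm arrays) against three housekeeping genes after 48 h chemical exposure of HepaRG cells. Eight-point half-log series topping at 100 uM, 0.5% DMSO vehicle, analyzed for gain or loss.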

[14] = read-out: Cytochrome P450 (CYP2B6), CYP2B6 (gene 1555); assay: LTEA_HepaRG_CYP2B6: Life Technologies and Expression Analysis (LTEA) Assay for Cytochrome P450 (CYP2B6) using HepaRG (AID 2283481)
In short: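 Differentiated HepaRG cells, serum-free induction medium, exposed 48 h in duplicate to 8-point half-log concentrations from 100 uM in 0.5% DMSO. CYP2B6 mRNA by qRT-PCR, normalized to ACTB, GAPDH, POLR2A; bidirectional fit versus DMSO.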

Measured: AC50

Chain of Apoptosis regulator Bcl-2 (Homo sapiens) (P10415 whole entry, looked up): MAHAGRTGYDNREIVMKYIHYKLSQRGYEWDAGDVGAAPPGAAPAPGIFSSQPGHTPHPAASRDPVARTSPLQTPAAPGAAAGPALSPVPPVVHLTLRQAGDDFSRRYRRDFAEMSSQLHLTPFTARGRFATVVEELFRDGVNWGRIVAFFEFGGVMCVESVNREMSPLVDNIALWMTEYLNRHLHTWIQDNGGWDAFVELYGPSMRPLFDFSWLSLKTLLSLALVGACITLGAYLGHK
Chain of Cytochrome P450 3A4 (Homo sapiens) (P08684 whole entry, looked up): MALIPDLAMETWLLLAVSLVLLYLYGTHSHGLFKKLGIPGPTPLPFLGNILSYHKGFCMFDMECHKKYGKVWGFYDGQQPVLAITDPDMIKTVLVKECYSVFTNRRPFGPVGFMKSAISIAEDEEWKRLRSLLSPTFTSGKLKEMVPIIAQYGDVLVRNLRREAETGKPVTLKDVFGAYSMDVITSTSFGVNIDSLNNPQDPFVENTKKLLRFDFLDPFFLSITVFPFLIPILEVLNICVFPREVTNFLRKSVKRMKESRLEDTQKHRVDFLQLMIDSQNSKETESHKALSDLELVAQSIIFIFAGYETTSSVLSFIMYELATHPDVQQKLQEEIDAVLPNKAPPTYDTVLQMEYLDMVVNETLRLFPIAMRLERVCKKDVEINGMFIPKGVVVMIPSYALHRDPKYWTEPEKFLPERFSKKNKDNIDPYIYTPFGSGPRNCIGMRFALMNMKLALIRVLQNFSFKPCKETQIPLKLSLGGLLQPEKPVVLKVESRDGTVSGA
Chain of Cytochrome P450 2C19 (Homo sapiens) (P33261 whole entry, looked up): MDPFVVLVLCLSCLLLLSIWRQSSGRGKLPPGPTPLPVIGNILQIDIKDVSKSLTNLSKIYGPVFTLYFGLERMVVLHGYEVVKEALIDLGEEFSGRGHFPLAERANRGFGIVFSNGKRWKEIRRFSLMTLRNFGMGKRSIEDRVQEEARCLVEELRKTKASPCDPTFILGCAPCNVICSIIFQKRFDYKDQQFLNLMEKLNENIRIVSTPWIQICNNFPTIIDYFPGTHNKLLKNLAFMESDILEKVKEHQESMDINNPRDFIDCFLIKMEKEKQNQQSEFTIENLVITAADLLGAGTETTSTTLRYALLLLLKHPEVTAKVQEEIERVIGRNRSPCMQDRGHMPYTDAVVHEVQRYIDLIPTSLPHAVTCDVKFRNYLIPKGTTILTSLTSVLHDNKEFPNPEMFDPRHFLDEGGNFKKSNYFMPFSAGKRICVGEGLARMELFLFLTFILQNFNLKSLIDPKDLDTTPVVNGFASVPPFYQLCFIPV

CC(=O)O[C@]1(C(C)=O)CC[C@H]2[C@@H]3C=C(Cl)C4=CC(=O)[C@@H]5C[C@@H]5[C@]4(C)[C@H]3CC[C@@]21C
active: [2] 50 µM | [3] 84.3 µM | [6] 0.00316 µM | [7] 78.7 µM | [9] 63.5 µM | CYP2C9 (gene 1559) 50 µM | CYP2E1 (gene 1571) 36.9 µM | [10] 36.5 µM | [11] 18.5 µM
not listed: [14]
inactive: all other assays above

CCCCc1nc2cccnc2n1Cc1ccc(-c2ccccc2-c2nnn[nH]2)cc1
active: [2] 33.2 µM | [14] 10.4 µM | CYP2E1 (gene 1571) 28.6 µM | [10] 16 µM
inactive: all other assays above

O=Cc1ccccc1C=O
active: [7] 7.32 µM | [14] 23.3 µM
inactive: all other assays above

CC(C)c1cccc(C(C)C)c1NC(=O)NS(=O)(=O)c1cc(C(C)(C)O)co1
active: [9] 8.04 µM | CYP2E1 (gene 1571) 33.9 µM | CYP4A11 (gene 1579) 29.5 µM | [10] 3.54 µM
not listed: [14]
inactive: all other assays above

CCCCCCC(C=O)=Cc1ccccc1
active: [14] 15.9 µM
not listed: [4]
inactive: all other assays above

CCOCCOCCO
not listed: [4] | [14]
inactive: all other assays above
